Screening results as filed in PubChem.
Sampled rows, rich in hits. Any-hit rate of the full collection: about 19%.
ELG1 repair inh – qHTS screen for small molecules that inhibit ELG1-dependent DNA repair in human embryonic kidney (HEK293T) cells expressing luciferase-tagged ELG1 | HEK293T ELG1-luciferase reporter, luminescence, 16 h; DNA damage induced by 5-fluorouridine | Potency, µM (doses to about 46.1 µM), most hits filed as inhibitors | 2.3% of 330,000 active | AID 504467, 2011; also: nearly all actives have a fitted effect of over 55% in size
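DMSO vehicle served as the neutral condition. Each well held 2,000 cells given 5-fluorouridine plus compound; after 16 hr at 37 °C/5% CO2, ONE-Glo was added and luciferase measured 30 min later.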
DT40 TDP1 CPT – qHTS for Inhibitors of human tyrosyl-DNA phosphodiesterase 1 (TDP1): qHTS in cells in presence of CPT; 12% of 420,000 active; chicken DT40 Tdp1-/-;hTDP1 cells + 20 nM CPT, ATP luminescence, 48 h; Potency, µM (series often up to 46.2 µM), usual class: inhibitors; also: nearly all actives have a fitted effect of over 55% in size
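Chicken DT40 Tdp1-/- cells complemented with human TDP1, 400 cells/well, exposed to compounds plus 20 nM camptothecin for at least 48 h at 37 C; viability read as ATP content by CellTiter-Glo luminescence.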
Giardia kill – Small Molecules that selectively kill Giardia lamblia: qHTS; 0.15% of 340,000 active; Giardia lamblia trophozoite viability; activity change, % at 7.66 µM, hits read low; in the data active = activity change below about -80%; inconclusive = between about -30% and that limit;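 also: parasites exposed to compound for two days anaerobically before the ATP read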
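Giardia lamblia trophozoites (100 cells/well) were incubated with compounds for 48 h at 37 deg C under anaerobic conditions. Viability was read as ATP content by one-step luminescence after 15-30 min at room temperature.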
TDP1 inh – qHTS Assay for Inhibitors of Tyrosyl-DNA Phosphodiesterase (TDP1); Tyrosyl-DNA phosphodiesterase 1 (Homo sapiens), Q9NUW8; recombinant TDP1, AlphaScreen DNA substrate cleavage; Potency, µM (series often up to 130 µM), usual class: inhibitors; 0.28% of 350,000 active; also: nearly all actives have a fitted effect of over 40% in size
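E. coli-derived human Tdp1, 1 nM final. Cpd preinc 15 min RT; substrate 15 nM final, 5 min RT; AS bead mix 10 ug/ml final, 10 min RT. Signal loss = tyrosine-FITC cleavage. No-enzyme wells = max signal.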
IL-1B inflam inh – qHTS for Inhibitors of Inflammasome Signaling: IL-1-beta AlphaLISA Primary Screen. THP-1 LPS/ATP IL-1B secretion, AlphaLISA, 16 h; active compounds read low. activity change, % at 57.5 µM. 4.7% of 360,000 active. AID 743279, 2014; in the data active = activity change below about -50%; inconclusive = mostly about -30% to -49%
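THP-1 cells pretreated 1 hr with compounds (up to 57.5 uM final), then stimulated with LPS (250 ng/mL final) plus ATP (1.25 mM final); secreted IL-1B measured by AlphaLISA after 16 hr, decreased signal indicating inhibition.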
DT40 TDP1 no CPT – qHTS for Inhibitors of human tyrosyl-DNA phosphodiesterase 1 (TDP1): qHTS in cells in absence of CPT. DT40 Tdp1-/- hTDP1 cells, no CPT, ATP luminescence, 48 h. Potency, µM (doses to about 46.2 µM), hits mostly inhibitors. 15% of 420,000 active. AID 686978, 2013; also: nearly all actives have a fitted effect of over 55% in size
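Seeded 400 DT40-hTDP1 cells/well (vehicle DMSO, no 20 nM CPT); pinned compounds; ≥48 hr at 37 °C; CellTiter-Glo luminescence as viability measure.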
Hits are given with their value; [ ] = dose if it differs, or a comment. Unless noted, calls follow the shape of the dose curve; as a rule, active = well fitted curve in the direction sought with a large enough effect; inconclusive = small, poorly fitted or top-dose-only effect, or another doubt; inactive = no such curve, though single readings can be large; an effect the other way counts as inactive or inconclusive.

COc1ccc(-c2sc(Nc3ccccc3)n[n+]2-c2ccc(F)cc2)c(C)c1C was read as ELG1 repair inh inconclusive, DT40 TDP1 CPT 7.31µM, Giardia kill inactive, IL-1B inflam inh inactive and DT40 TDP1 no CPT 10.3µM.
Screening C=CCNC(N)=S returned ELG1 repair inh inactive, DT40 TDP1 CPT inactive, Giardia kill inactive, TDP1 inh inactive, IL-1B inflam inh inactive and DT40 TDP1 no CPT inactive.
For O=C(CCCc1ccccn1)c1cccc2ccccc12 the results were DT40 TDP1 CPT inactive, Giardia kill inactive, IL-1B inflam inh inactive and DT40 TDP1 no CPT inactive.
CCCn1c(SCC(=O)Nc2ccccc2CC)nnc1C(C)C was read as ELG1 repair inh inactive, DT40 TDP1 CPT 20.6µM, Giardia kill inactive, TDP1 inh inactive, IL-1B inflam inh inactive and DT40 TDP1 no CPT 18.4µM.
For Cc1ccc2nc3c(cc(C(=O)NC4CCCCC4)c(=N)n3C3CCCCC3)c(=O)n2c1 the results were ELG1 repair inh inactive, DT40 TDP1 CPT inconclusive, Giardia kill inactive, TDP1 inh inactive, IL-1B inflam inh inactive and DT40 TDP1 no CPT 14.6µM.
For CN1CCN(CC(O)COC(c2ccc(Cl)cc2)c2ccc(Cl)cc2)CC1 (stereo not given) the results were ELG1 repair inh inactive, DT40 TDP1 CPT inconclusive, Giardia kill inactive, IL-1B inflam inh inactive and DT40 TDP1 no CPT inconclusive.
COC(=O)Cc1ccc(NC(=O)c2ccc(C(C)(C)C)cc2)cc1 was read as ELG1 repair inh 9.2µM, DT40 TDP1 CPT inconclusive, Giardia kill inconclusive, TDP1 inh inactive, IL-1B inflam inh -50 and DT40 TDP1 no CPT inconclusive.
COC(=O)[C@@H](NC(=O)O[C@@H]1C(=O)c2ccc(OC)cc2O[C@H]1c1ccc2c(c1)OCO2)C(C)C was read as TDP1 inh inactive.
COC(=O)C1(C)NCCc2c1[nH]c1ccccc21 (stereo not given) was read as ELG1 repair inh inactive, DT40 TDP1 CPT inactive, Giardia kill inactive, IL-1B inflam inh inactive and DT40 TDP1 no CPT inactive.
Screening CCc1nc(NCCCN2CCOCC2)c2oc3ccccc3c2n1 returned ELG1 repair inh inconclusive, DT40 TDP1 CPT inconclusive, Giardia kill inactive, TDP1 inh inactive, IL-1B inflam inh inactive and DT40 TDP1 no CPT inconclusive.
`CSc1ccccc1OCc1cc(C(=O)NCCC2=CCCCC2)no1` gave ELG1 repair inh inactive, DT40 TDP1 CPT inactive, Giardia kill inactive, TDP1 inh inactive, IL-1B inflam inh inactive and DT40 TDP1 no CPT inactive.
For C[C@@H]1CN([C@H](C)CO)S(=O)(=O)c2ccc(C#CC3CCCC3)cc2O[C@H]1CN(C)C(=O)Cc1ccccc1 the results were DT40 TDP1 CPT 5.8µM, IL-1B inflam inh -80.6 and DT40 TDP1 no CPT 5.8µM.
Screening Cc1noc(C)c1C(=O)N1CCC1(C)C(=O)NS(=O)(=O)c1ccccc1C(F)(F)F (stereo not given) returned DT40 TDP1 CPT inactive, IL-1B inflam inh inactive and DT40 TDP1 no CPT inactive.
For Cc1ccc(NS(=O)(=O)c2ccc(-c3csc(C)n3)s2)c(C)c1 the results were ELG1 repair inh inconclusive, DT40 TDP1 CPT inconclusive, Giardia kill inactive, TDP1 inh inactive, IL-1B inflam inh inactive and DT40 TDP1 no CPT 16µM.
For COC(=O)c1ccc2nc(C3CCCCC3)c(Cc3ccccc3)n2c1 the results were DT40 TDP1 CPT 16µM, IL-1B inflam inh inactive and DT40 TDP1 no CPT 9.2µM.
